Laboratory results from PubChem BioAssay AID1159580 (chemical genetic matrix, 2015).
Hit rate of the full screen: of about 5,500 compounds, about 2,000 (36%) were called active. Inconclusive results (about 18%) are left out. Rule as the data show it: active = normalized growth mostly below about 0.91 (no sharp cut-off); inconclusive = no clear call, values can overlap the other calls; inactive = mostly above about 0.92. Some of the results follow.

Assay: chemical genetic growth profiling, strain panel (AID 1159580);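 also: tested at 20 µM; growth read once vehicle control cultures reached saturation at 30 °C; 1 = growth at the plate median or of vehicle wells; lower values mean less growth of the strain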
Settings: growth OD

Measured: normalized growth

Cc1occc(=O)c1O
inactive: S. cerevisiae deletion strains, locus YKL009W, strain mrt4, stronger effect = lower value 1.01 | S. cerevisiae deletion strains, locus YKL068W, stronger effect = lower value 1 | S. cerevisiae deletion strains, locus YKL085W, strain MDH1 (second series), stronger effect = lower value 1 | S. cerevisiae deletion strains, locus YKL085W, strain MDH1, stronger effect = lower value 1 | S. cerevisiae deletion strains, locus YKL160W, strain elf1, stronger effect = lower value 0.962 | S. cerevisiae deletion strains, locus YKR001C, strain vps1, stronger effect = lower value 1.03 | S. cerevisiae deletion strains, locus YKR026C, strain gcn3, stronger effect = lower value 0.97 | S. cerevisiae deletion strains, locus YKR091W, strain srl3, stronger effect = lower value 0.962 | S. cerevisiae deletion strains, locus YLL001W, strain dnm1, stronger effect = lower value 0.96 | S. cerevisiae deletion strains, locus YLL026W, stronger effect = lower value 0.961 | S. cerevisiae deletion strains, locus YLL041C, strain sdh2, stronger effect = lower value 0.977 | S. cerevisiae deletion strains, locus YLR027C, strain aat2, stronger effect = lower value 0.97 | S. cerevisiae deletion strains, locus YLR039C, strain RIC1, stronger effect = lower value 1.01 | S. cerevisiae deletion strains, locus YLR058C, strain SHM2, stronger effect = lower value 1.01 | S. cerevisiae deletion strains, locus YLR102C, strain apc9, stronger effect = lower value 1.01 | S. cerevisiae deletion strains, locus YLR113W, strain HOG1, stronger effect = lower value 1.03 | S. cerevisiae deletion strains, locus YLR221C, strain rsa3, stronger effect = lower value 0.96 | S. cerevisiae deletion strains, locus YLR258W, strain gsy2, stronger effect = lower value 0.973 | S. cerevisiae deletion strains, locus YLR262C, strain YPT6 (second series), stronger effect = lower value 0.964 | S. cerevisiae deletion strains, locus YLR262C, strain YPT6, stronger effect = lower value 1.01 | S. cerevisiae deletion strains, locus YLR268W, strain sec22, stronger effect = lower value 1.01 | S. cerevisiae deletion strains, locus YLR320W, strain mms22, stronger effect = lower value 0.95 | S. cerevisiae deletion strains, locus YLR330W, strain CHS5, stronger effect = lower value 0.999 | S. cerevisiae deletion strains, locus YLR342W, strain FKS1 (second series), stronger effect = lower value 1 | S. cerevisiae deletion strains, locus YLR342W, strain FKS1, stronger effect = lower value 0.974 | S. cerevisiae deletion strains, locus YLR357W, strain rsc2, stronger effect = lower value 0.941 | S. cerevisiae deletion strains, locus YLR370C, strain arc18, stronger effect = lower value 0.98 | S. cerevisiae deletion strains, locus YLR371W, strain rom2, stronger effect = lower value 1.02 | S. cerevisiae deletion strains, locus YLR384C, strain iki3, stronger effect = lower value 0.969 | S. cerevisiae deletion strains, locus YLR418C, strain cdc73, stronger effect = lower value 1.03 | S. cerevisiae deletion strains, locus YML016C, strain PPZ1, stronger effect = lower value 1 | S. cerevisiae deletion strains, locus YML032C, strain rad52, stronger effect = lower value 1.01 | S. cerevisiae deletion strains, locus YML120C, strain ndi1, stronger effect = lower value 0.95 | S. cerevisiae deletion strains, locus YML124C, strain tub3, stronger effect = lower value 1.01 | S. cerevisiae deletion strains, locus YMR058W, strain fet3, stronger effect = lower value 0.971 | S. cerevisiae deletion strains, locus YMR078C, strain ctf18, stronger effect = lower value 1.01 | S. cerevisiae deletion strains, locus YMR125W, strain sto1, stronger effect = lower value 0.935 | S. cerevisiae deletion strains, locus YMR129W, stronger effect = lower value 0.972 | S. cerevisiae deletion strains, locus YMR205C, strain PFK2, stronger effect = lower value 0.948 | S. cerevisiae deletion strains, locus YMR223W, strain ubp8, stronger effect = lower value 0.998 | S. cerevisiae deletion strains, locus YMR231W, strain pep5, stronger effect = lower value 0.976 | S. cerevisiae deletion strains, locus YMR307W, strain GAS1, stronger effect = lower value 0.968 | S. cerevisiae deletion strains, locus YNL067W, strain RPL9B, stronger effect = lower value 1 | S. cerevisiae deletion strains, locus YNL071W, strain lat1, stronger effect = lower value 0.979 | S. cerevisiae deletion strains, locus YNL128W, strain TEP1, stronger effect = lower value 1.03 | S. cerevisiae deletion strains, locus YNL183C, strain NPR1, stronger effect = lower value 0.97 | S. cerevisiae deletion strains, locus YNL209W, strain ssb2, stronger effect = lower value 0.971 | S. cerevisiae deletion strains, locus YNL233W, strain BNI4, stronger effect = lower value 1.01 | S. cerevisiae deletion strains, locus YNL248C, strain rpa49, stronger effect = lower value 0.975 | S. cerevisiae deletion strains, locus YNL250W, strain rad50, stronger effect = lower value 1 | S. cerevisiae deletion strains, locus YNL271C, strain bni1, stronger effect = lower value 1.02 | S. cerevisiae deletion strains, locus YNL298W, strain CLA4, stronger effect = lower value 1.05 | S. cerevisiae deletion strains, locus YNL307C, strain MCK1, stronger effect = lower value 1.02 | S. cerevisiae deletion strains, locus YNL322C, strain KRE1 (second series), stronger effect = lower value 0.943 | S. cerevisiae deletion strains, locus YNL322C, strain KRE1, stronger effect = lower value 1 | S. cerevisiae deletion strains, locus YNR049C, strain mso1, stronger effect = lower value 0.958 | S. cerevisiae deletion strains, locus YNR052C, strain pop2, stronger effect = lower value 1.01 | S. cerevisiae deletion strains, locus YOL012C, strain htz1 1.37 | S. cerevisiae deletion strains, locus YOL147C, strain pex11, stronger effect = lower value 1.01 | S. cerevisiae deletion strains, locus YOR001W, strain rrp6, stronger effect = lower value 0.983 | S. cerevisiae deletion strains, locus YOR061W, strain CKA2, stronger effect = lower value 1.01 | S. cerevisiae deletion strains, locus YOR069W, strain VPS5, stronger effect = lower value 1.01 | S. cerevisiae deletion strains, locus YOR070C, strain gyp1, stronger effect = lower value 0.969 | S. cerevisiae deletion strains, locus YOR080W, strain dia2, stronger effect = lower value 0.961 | S. cerevisiae deletion strains, locus YOR083W, strain WHI5, stronger effect = lower value 0.952 | S. cerevisiae deletion strains, locus YOR106W, strain vam3, stronger effect = lower value 0.942 | S. cerevisiae deletion strains, locus YOR136W, strain idh2, stronger effect = lower value 1.02 | S. cerevisiae deletion strains, locus YOR144C, strain elg1, stronger effect = lower value 1.01 | S. cerevisiae deletion strains, locus YOR184W, strain ser1, stronger effect = lower value 1.03 | S. cerevisiae deletion strains, locus YOR231W, strain MKK1, stronger effect = lower value 1.02 | S. cerevisiae deletion strains, locus YOR265W, strain rbl2, stronger effect = lower value 0.971 | S. cerevisiae deletion strains, locus YOR270C, strain vph1, stronger effect = lower value 0.931 | S. cerevisiae deletion strains, locus YOR290C, strain snf2, stronger effect = lower value 0.916 | S. cerevisiae deletion strains, locus YOR316C, strain cot1, stronger effect = lower value 1.01 | S. cerevisiae deletion strains, locus YPL051W, strain arl3, stronger effect = lower value 0.973 | S. cerevisiae deletion strains, locus YPL055C, strain LGE1, stronger effect = lower value 1.01 | S. cerevisiae deletion strains, locus YPL078C, strain atp4, stronger effect = lower value 0.968 | S. cerevisiae deletion strains, locus YPL106C, strain sse1, stronger effect = lower value 0.924 | S. cerevisiae deletion strains, locus YPL240C, strain hsp82, stronger effect = lower value 0.983 | S. cerevisiae deletion strains, locus YPL241C, strain CIN2, stronger effect = lower value 1 | S. cerevisiae deletion strains, locus YPL256C, strain CLN2, stronger effect = lower value 1.01 | S. cerevisiae deletion strains, locus YPR119W, strain clb2, stronger effect = lower value 1 | S. cerevisiae deletion strains, locus YPR141C, strain kar3, stronger effect = lower value 1 | S. cerevisiae deletion strains, locus YPR163C, strain tif3, stronger effect = lower value 1 | S. cerevisiae deletion strains, locus YPR167C, strain met16, stronger effect = lower value 1.01 | S. cerevisiae deletion strains, strain wtn01, stronger effect = lower value 0.993 | S. cerevisiae strains, strain wild type, stronger effect = lower value 1
